Results: PubChem BioAssay AID501 (PCMD, 2006)
Screen size: about 62,000 compounds; about 35 (0.06%) were called active. Rule as the data show it: active = inhibition above about 32% (passing the limit was not always enough); inconclusive = no clear call, values can overlap the other calls. Shown is part of a subset that was picked to be rich in actives.

The compounds below were run against Cathepsin S (Homo sapiens) (UniProt P25774) (assay: blockers of CTSS protease activity – biochemical, compound mixtures (AID 501;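 also: 0% = enzyme without compound and 100% = blank without enzyme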)). Details: recombinant cathepsin S, AMC dipeptide fluorescence, pooled mixtures; active compounds read high;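 tested at 5 µM per compound within 10-compound mixtures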.
Cathepsin S (Homo sapiens), sequence (P25774 115-331 limits assumed): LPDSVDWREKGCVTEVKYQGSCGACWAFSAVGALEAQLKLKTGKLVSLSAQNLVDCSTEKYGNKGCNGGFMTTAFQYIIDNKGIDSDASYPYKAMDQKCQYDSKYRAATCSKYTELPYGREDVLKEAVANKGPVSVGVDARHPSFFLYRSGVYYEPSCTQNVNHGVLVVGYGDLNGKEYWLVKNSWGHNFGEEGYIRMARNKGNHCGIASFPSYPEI

| Structure (SMILES) | inhibition |
| --- | --- |
| Cc1cccc(N2CCN(C(c3ccccc3)c3nnnn3CC3CCCO3)CC2)c1C (centres undefined) | 6.28% (inactive) |
| COc1ccc(C(c2nnnn2Cc2cccs2)N2CCN(c3ccccc3)CC2)cc1OC (centres undefined) | -6.06% (inactive) |
| CCn1ncc(Br)c1C(=O)Nc1cc(C)ccc1F | 6.74% (inactive) |
| CCOc1cc(C(=O)Nc2ncccn2)cc(OCC)c1OCC | 31.7% (inactive) |
| CCC(=O)NC(=Nc1nc2ccccc2s1)NC(=O)CC | -2.2% (inactive) |
| CN1CCN(Cc2c(O)ccc3c2oc(=O)c2ccccc23)CC1 | 6.08% (inactive) |
| CCN(CC)S(=O)(=O)c1ccc(NC(=O)CN(c2cccc(F)c2)S(C)(=O)=O)cc1 | -8.46% (inactive) |
| CC(C)C[C@H](NC(=O)[C@@H]1O[C@H]1C(=O)O)C(=O)NCCCCN=C(N)N | 117% (active) |
| CC(=O)NCCc1ccc(S(=O)(=O)N(C)C2CCS(=O)(=O)C2)cc1 (centres undefined) | 30% (inactive) |
| CCOC(=O)CSc1nnc(CNc2ccc(F)cc2)o1 | -5.03% (inactive) |
| CCOC(=O)C1=C(CC)Nc2ccccc2N=C1NC(=O)c1cccc(S(=O)(=O)N2CCCC2)c1 | -5.2% (inactive) |
| Cc1ccccc1NC(=O)CNc1ccccc1N1CCCCC1 | -4.53% (inactive) |
| CC(C)OCCCNC(=O)CNC(=O)c1cccs1 | 15.3% (inactive) |
| CCOC(=O)c1c(NC(=O)c2ccc(Br)o2)sc2c1CCCC2 | -2.96% (inactive) |
| Cc1ccccc1N1CC(c2nc3ccccc3[nH]2)CC1=O (centres undefined) | -1.51% (inactive) |
| CSCC[C@H](NC(=O)NCCc1ccc(F)cc1)C(=O)O | -4.51% (inactive) |
| Cc1ccc(-c2nnc(SC(C)C#N)n2N)cc1 (centres undefined) | -1.33% (inactive) |
| CCc1cc2c(=O)c(-c3ccon3)c(N)oc2cc1OC | -1.48% (inactive) |
| C=CCN1C(=O)C(O)(CC(=O)c2ccc(Cl)cc2)c2ccccc21 (centres undefined) | -18% (inactive) |
| COC(CCN(C)C)(c1ccccc1)c1ccccc1 | -4.38% (inactive) |
| Cn1c(C(=O)NCCc2ccsc2)cc2c(=O)n(C)c3ccccc3c21 | -2.9% (inactive) |
| CCc1ccccc1NC(=O)c1cccs1 | 8.09% (inactive) |
| CCOc1ccc(NC(=O)CSc2nc3c(c(=O)n2-c2ccccc2OC)SCC3)cc1 | -11.1% (inactive) |
| Cc1noc(NS(=O)(=O)c2ccc(N3CC(O)=C(c4ccccc4)C3=N)cc2)c1C | -12.9% (inactive) |

| Structure (SMILES) | inhibition |
| --- | --- |
| COc1ccccc1N1CCN(c2nc3ccccc3n3nnnc23)CC1 | 8.24% (inactive) |
| O=C(CC(NS(=O)(=O)c1ccc(Cl)cc1)c1ccco1)NC1CCCC1 (centres undefined) | -2.72% (inactive) |
| Cc1c(-c2nn(C)c(=O)c3ccccc23)oc2ccc(F)cc2c1=O | 21.9% (inactive) |
| Cc1nnc(SCCCn2c(N3CCCCC3)nc3c2c(=O)[nH]c(=O)n3C)s1 | 37.6% (active) |
| COC(=O)c1ccc(NC(=O)CN(c2ccc(C)cc2)S(=O)(=O)c2c(C)n[nH]c2C)cc1 | -7.46% (inactive) |
| Cc1nc(NC(=O)CCC(=O)O)sc1C(=O)N(C)C | -4.56% (inactive) |
| CC1(C)CC(=O)C(C=NCc2cccnc2)=C(O)C1 | -6.24% (inactive) |
| CCN(CC)S(=O)(=O)c1ccc2nc(CSc3nnnn3-c3ccc(O)cc3)[nH]c2c1 | -6.33% (inactive) |
| O=C(O)c1ccc(-n2cccc2)cc1O | 5.17% (inactive) |
| COc1ccc(-n2ncc3c(N4CCc5ccccc54)ncnc32)cc1 | -6.55% (inactive) |
| COc1ccc(C(=O)Cn2nnc(-c3ccc(N4CCOCC4)cc3)n2)cc1OC | 8.22% (inactive) |
| CCC(C)n1[nH]c(=O)c2c(C)cc(C)nc21 (centres undefined) | 12.4% (inactive) |
| O=C(NCCCN1CCOCC1)c1cc(-c2ccc(Cl)cc2)on1 | -0.13% (inactive) |
| CCOC(=O)C1CCN(C(=O)C2CCN(S(=O)(=O)CC)CC2)CC1 | 6.47% (inactive) |
| COc1ccc(-c2cc3n(n2)CCc2nc4ccccc4n2-3)cc1 | -5.35% (inactive) |
| CCCc1nc(-c2ccccc2O)n(-c2ccccc2)n1 | -4.97% (inactive) |
| COc1ccc(N(CC(=O)NC2CCCCCCC2)S(=O)(=O)c2c(C)nn(C)c2C)cc1 | -2.48% (inactive) |
| CCn1c(=O)cc(OCC(=O)NCCCN2CCN(c3cccc(Cl)c3)CC2)c2ccccc21 | 4.46% (inactive) |
| COCCCn1c(CCC(=O)O)ccc1-c1ccc(F)cc1 | -19.4% (inactive) |
| CC(=O)Nc1cccc(NC(=O)c2c(-c3ccccc3)noc2C)c1 | -5.8% (inactive) |
| CC(=O)Nc1nc(C)c(Cc2ccccc2)c(=O)[nH]1 | -3.33% (inactive) |
| CC(C)NS(=O)(=O)c1ccc(OCC(=O)Nc2ccc3c(c2)OCCO3)cc1 | 22.9% (inactive) |
| CC1CCCC(C)N1CCCNC(=O)c1cc2c(=O)n(C)c3ccccc3c2n1C (centres undefined) | 7.08% (inactive) |
| CCOc1ccc(-c2nnc(-c3ccco3)o2)cc1 | -3.01% (inactive) |

| Structure (SMILES) | inhibition |
| --- | --- |
| CC(C)n1c(SCC(=O)Nc2ccccc2N2CCCCC2)nc2c1c(=O)n(C)c(=O)n2C | -0.72% (inactive) |
| CC1(C)Cc2ccccc2-c2nnc(-c3cccc(O)c3)n21 | -3.6% (inactive) |
| COc1cc(Cl)cc(C2NC(=O)NC(C)=C2C(=O)NCc2ccccc2)c1O (centres undefined) | 7.15% (inactive) |
| Cc1nn(C)c(C)c1S(=O)(=O)N1CCc2ccccc21 | -5.94% (inactive) |
| COc1cccc(-c2nc3n(n2)C(c2ccccc2Cl)C(C(N)=O)=C(C)N3)c1 (centres undefined) | -4.19% (inactive) |
| CCOC(=O)c1c(C)c(C(=O)NCCc2ccc(S(N)(=O)=O)cc2)c(C)n1CC | -0.765% (inactive) |
| Cn1c(C(=O)NCCCN2CCN(c3cccc(Cl)c3)CC2)cc2c(=O)n(C)c3ccccc3c21 | 33% (active) |
| CCC(C)Sc1nnc(-c2c[nH]c3ccccc23)n1CCOC (centres undefined) | -1.22% (inactive) |
| C=CCNC(=O)C1CC=CCC1C(=O)O (centres undefined) | -2.51% (inactive) |
| CC(=O)c1cnc(Nc2nc(C)c3cc(C)ccc3n2)nc1C | -5.6% (inactive) |
| CC(C)c1ccc(NS(=O)(=O)c2cn(C)c(=O)n(C)c2=O)cc1 | -0.575% (inactive) |
| CC(=O)Nc1cc2ccc(OC(C)=O)cc2oc1=O | -31.5% (inactive) |
| COc1ccc(-c2noc(CN(C)S(=O)(=O)c3ccc(C)cc3)n2)cc1 | 8.41% (inactive) |
| COc1cc2ccccc2cc1C(=O)Nc1ccc(S(=O)(=O)Nc2cc(C)on2)cc1 | -7.28% (inactive) |
| COc1cccc(N(CC(=O)NC2CCCC2)C(=O)Cn2nnc(-c3ccc(C)cc3)n2)c1 | -32.1% (inactive) |
| CC(=O)Nc1ccc(-c2cn3cccnc3n2)cc1 | -4.08% (inactive) |
| Cc1ccc(-n2c(SCC(=O)Nc3ccc4c(c3)OCO4)nnc2-c2ccoc2C)cc1 | 7.19% (inactive) |
| C=C(C)Cn1c(N2CCCC2)nc2c1c(=O)[nH]c(=O)n2C | -0.005% (inactive) |
| O=C(O)C1CCCN(S(=O)(=O)c2cccc3cccnc23)C1 (centres undefined) | -4.15% (inactive) |
| COC(=O)[C@H](CCSC)NC(=O)Nc1ccc(OC)cc1 | -1.09% (inactive) |
| CN1CCN(CC(O)COCc2ccc3c(c2)OCO3)CC1 (centres undefined) | 5.75% (inactive) |
| COc1ccc(C)cc1NC(=O)c1[nH]c(C)c(C(C)=O)c1C | -3.92% (inactive) |
| CCn1c(=O)cc(O)c2ccccc21 | 9.68% (inactive) |
| Cc1ccc(S(=O)(=O)N2CCCC2C(=O)NCc2ccco2)cc1 (centres undefined) | 12.5% (inactive) |

| Structure (SMILES) | inhibition |
| --- | --- |
| O=c1cc(CO)oc(CN2CCC(Cc3ccccc3)CC2)c1O | 4.81% (inactive) |
| O=C(CN(c1ccc2c(c1)OCCO2)S(=O)(=O)c1ccccc1)Nc1ccc2c(c1)OCO2 | 8.94% (inactive) |
| COC(=O)c1[nH]c2ccccc2c1NC(=O)CN1CCCc2ccccc21 | 15.9% (inactive) |
| O=C(NCCc1ccco1)c1nn(Cc2ccccc2)c(=O)c2ccccc12 | 11.9% (inactive) |
| COc1cc(C(=O)N(Cc2ccc(N(C)C)cc2)C2CCS(=O)(=O)C2)cc(OC)c1OC (centres undefined) | 0.64% (inactive) |
| CCCCSc1nnc(-c2ccc(C)cc2)o1 | 0.235% (inactive) |
| O=C(c1ccc(S(=O)(=O)N2CCOCC2)cc1)N1CCN(c2ccccc2)CC1 | -24.7% (inactive) |
| CCCNS(=O)(=O)c1ccc(CCC(=O)NCc2cccnc2)cc1 | -3.48% (inactive) |
| COc1ccc(N(C(=O)c2cccnc2)S(=O)(=O)c2ccc3c(c2)n(C)c(=O)n3C)cc1 | -5.68% (inactive) |
| Cc1c2cnn(-c3ccccc3)c(=O)c2c(C)n1CCCC(=O)N1CCN(C)CC1 | -3.9% (inactive) |
| Cc1nnc(C)n1/N=C/c1ccc(C(C)C)cc1 | 5.16% (inactive) |
| CC(CNC(=O)c1ccc(Br)o1)NC(=O)c1ccc(Br)o1 (centres undefined) | 6.17% (inactive) |
| O=C(NCCCN1CCN(Cc2ccccc2)CC1)C1CCN(S(=O)(=O)N2CCCC2)CC1 | 17.9% (inactive) |
| O=C(C1CCN(CC2CCCCC2)CC1)N1CCCC1 | -3% (inactive) |
| O=C(O)C1CC=CCC1C(=O)NCCc1ccccc1 (centres undefined) | -14.2% (inactive) |
| COc1ccc(-c2csc(N3CCN(Cc4ccc5c(c4)OCO5)CC3)n2)cc1 | -3.99% (inactive) |
| O=C(c1ccc2c(c1)C(=O)N(c1ccc(Cl)cc1)C2=O)N1CCN(c2ccccn2)CC1 | 2.28% (inactive) |
| O=C(Nc1cccnc1)c1noc2c1CCCCC2 | 10.9% (inactive) |
| N#Cc1nc(N)nc(N(c2ccccc2)c2ccccc2)n1 | 49.2% (active) |
| COc1ccc(CCn2c(NCCCN3CCOCC3)nc3c2c(=O)[nH]c(=O)n3C)cc1 | 5.43% (inactive) |
| COc1ccc(N(CC(=O)NC(C)(C)C)C(=O)c2ccco2)cc1 | 10.2% (inactive) |
| CSCCC(NS(=O)(=O)/C=C/c1ccccc1)C(=O)N1CCC(C)CC1 (centres undefined) | -1.31% (inactive) |
